Experimental data: PubChem BioAssay (NCATS)
Several values for one entry are separate records, joined by “and”; a condition that tells them apart may be missing. Identical values can stand only once. Inconclusive results are not listed. The source holds several records for some structures; these can differ, active in one and inactive in another. Activity calls are given as the source filed them. Unless noted, the call rests on the fitted dose curve; in most records, active means well fitted curve in the direction sought with a large enough effect; inconclusive means small, poorly fitted or top-dose-only effect, or another doubt; inactive means no such curve, though single readings can be large; an effect the other way counts as inactive or inconclusive.

Key:
[1] = qHTS assay for small molecule disruptors of mitochondrial membrane potential screened against the NCATS CANVASS Library (AID 1347389); further: on the % scale 0 is the no-effect control and ±100 the full control effect; nearly all actives have a fitted effect of over 60% in size
Summary of the method: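 HepG2 cells (2,000/well) were plated overnight at 37C, exposed to compound for 1 hr at 37C/5% CO2, then loaded with Mito-MPS dye for 30 min. Depolarization was read as a drop in red (590 nm) to green (535 nm) fluorescence ratio.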

[2] = qHTS for activators of dead-cell proteases activity screened against the NCATS CANVASS Library (AID 1347392);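 further: luminescence from protease leaking out of membrane-damaged cells cleaving impermeant substrate; 0% is about no effect; rising signal means more cytotoxicity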
Summary of the method: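 HepG2 cells (2000/well) attached 18 h at 37C, then exposed 5 h to compounds (11-point qHTS). Dead-cell protease activity read as luminescence from cell-impermeant AAF-aminoluciferin substrate after 15 min at room temperature.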

[3] = Vero-766 cells viability qHTS against the NCATS CANVASS Library: Counterscreen for Zika virus inhibition assay (AID 1347394); further: on the % scale 0 is the no-effect control and ±100 the full control effect; nearly all actives have a fitted effect of over 60% in size
Summary of the method: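 CellTiter Glo luminescence measured cytotoxicity after 72 h at 37C in uninfected Vero 766 cells, plated at 1000 cells/well. Compounds were applied in an 11-point series. Wells without cells defined 100% inhibition.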

[4] = Viability qHTS for inhibitors of the SERCaMP assay screened against the NCATS CANVASS Library (AID 1347400); further: on the % scale 0 is the no-effect control and ±100 the full control effect; nearly all actives have a fitted effect of over 70% in size
Summary of the method: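 SH-SY5Y-GLuc SERCaMP MJH297-derived cells (1000 cells/well) were pre-incubated 4 h at 37C, then exposed to compounds for 48 h. Viability was read as CellTiter-Glo luminescence; bortezomib served as positive control.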

[5] = Redox Reaction Profiling qHTS: Assay Interference Panel against the NCATS CANVASS Library (AID 1347401);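 further: 100% = activation by 2 µM chloranil control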
Summary of the method: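 Resazurin (5 uM) conversion to resorufin measured with 200 uM DTT in 50 mM HEPES pH 7.3, 50 mM NaCl. Compounds tested in 11-point qHTS series. Fluorescence (ex 525/em 598 nm) read before and after 15 min dark incubation.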

[6] = AP1 Signaling Pathway (AID 357; active means well fitted curve in either direction with a large enough effect, not every such curve was filed as active;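 further: ME-180 reporter cells stimulated with EGF at its EC50 level; on the % scale 0 is the no-effect control and ±100 the full control effect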)
Summary of the method: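 In this screen, ME-180 cells in Opti-MEM with 0.5% dialyzed FBS received EC50 EGF and compound titrations for 5 h. AP-1 reporter beta-lactamase was detected via CCF4 ratio, giving AC50 for positive and negative modulators.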

[7] = target: Cytochrome P450 1A2 (Homo sapiens) (UniProt P05177); assay: p450-cyp1a2 (AID 410; calls by dose curve; further: potency means the concentration at half of the fitted maximal effect;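 on activity change, negative = inhibition: -100% = full effect of reference inhibitor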)
Summary of the method: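 Human CYP1A2 (20nM) demethylated Luciferin-ME at its Km (100uM) in 100mM KPO4. After 10 min compound preincubation, NADPH regeneration ran the reaction 60 min at room temperature. Luciferin was read by luminescence, normalized to 57 uM furafylline.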

[8] = NFAT Signaling Pathway (AID 444; active means well fitted curve in either direction with a large enough effect, not every such curve was filed as active;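 further: carbachol stimulus at about its EC50 of 1 µM final; on the % scale 0 is the no-effect control and ±100 the full control effect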); settings: Jurkat NFAT-bla M1, carbachol, beta-lactamase ratio, 5 h; at 17.2 µM (top of the series)
Summary of the method: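 Jurkat cells carrying an NFAT-driven β-lactamase reporter and co-transfected muscarinic M1 receptor were treated with compound plus carbachol (1 uM final, an EC50 level) for 5 h at 37 °C. CCF4 loading followed for 1 h at RT; 460/530 nm ratio gave %activity.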

[9] = Stat Signaling Pathway (AID 446; active means well fitted curve in either direction with a large enough effect, not every such curve was filed as active;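 further: ME-180 cervical cancer cells given 40 pM IL-6 alongside compound; SIE-controlled beta-lactamase reporter measured as 460/530 nm FRET emission ratio; on the % scale 0 is the no-effect control and ±100 the full control effect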)
Summary of the method: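 ME-180 SIE-bla cells; overnight plating; cpd + IL-6 40 pM, 5 h, 37 C; LiveBLAzer 2.5 h RT; 460/530 nm emission ratio. Normalized to 300 pM IL-6 and 125 nM JAK inhibitor controls.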

[10] = target: Glucocorticoid receptor (Homo sapiens) (UniProt P04150); assay: GR-GFP Redistribution (AID 450;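 active means compounds whose dose series gives a full or clear partial fitted curve of increased nuclear translocation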; further: potency means the concentration at half of the fitted maximal effect); settings: U2OS GR-GFP nuclear translocation, laser cytometry, 2 h
[11] = target: Glucocorticoid receptor (Homo sapiens) (UniProt P04150); assay: GR-EFC Redistribution (AID 451; calls by dose curve; further: potency means the concentration at half of the fitted maximal effect); settings: CHO-K1 GR-EFC translocation, beta-gal luminescence, 2 h
Summary of the method: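 CHO-K1 cells stably expressing nuclear-localized β-gal enzyme acceptor and GR fused C-terminally to the enzyme donor fragment; ligand-driven nuclear translocation restores β-gal by complementation. Compounds titrated up to 46 uM final, 2 h at 37 °C; luminescence read.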

[12] = target: 3',5'-cyclic-AMP phosphodiesterase 4B (Homo sapiens) (UniProt Q07343); assay: qHTS Assay for Inhibitors of PDE-IV (AID 607; active means well fitted activation curve with a large enough effect in the main read-out, with a control signal flat, not every such curve was filed as active; further: % of control where 0% means no effect)
Summary of the method: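 ACTOne HEK293 cells carry a modified cAMP-gated CNG channel and express endogenous PDE4; plated 1000 cells/well, compounds up to 22.9 uM final. Membrane-potential dye fluorescence (ex 535/em 590) was read; parental cells received 10 uM forskolin + 100 uM RO 20-1724.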

[13] = target: DNA dC->dU-editing enzyme APOBEC-3G (Homo sapiens) (UniProt Q9HC16); assay: qHTS for inhibitors of Vif-A3G interactions: Validation (AID 588379); further: 0% is about no effect
Summary of the method: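 HeLa cells stably expressing Vif and A3G-eYFP, 700 cells/well, incubated overnight at 37 deg C, then exposed to compound overnight at 37 deg C. Inhibition of Vif-mediated degradation read as increased yellow fluorescence (Ex 488/Em 500-530) by laser-scanning cytometry.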

[14] = Validation of Assay for Modulators of Lamin A Splicing (AID 1459; active means well fitted curve in the direction sought with a large enough effect in the signal ratio; the % refers to the signal ratio;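 further: cells exposed to compound for two days before reading; 0% is about no effect; ratio rise marks activators and ratio drop marks inhibitors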)
Summary of the method: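 Splicing correction read as GFP (500-530 nm) over DsRed2 (575-640 nm) object intensity after 48 h compound exposure of reporter HeLa S3 clones (600 cells/well, 2% FBS medium); ancitabine and cycloheximide titrations, 0.5% DMSO as vehicle.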

[15] = qHTS for differential inhibitors of proliferation of Plasmodium falciparum line 3D7 (AID 1876); further: potency means the concentration at half of the fitted maximal effect
[16] = qHTS for differential inhibitors of proliferation of Plasmodium falciparum line D10 (AID 1877);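 further: parasites grown with compound for 72 h before DNA staining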; further: potency means the concentration at half of the fitted maximal effect;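 on activity change, negative = inhibition: plate controls were vehicle wells for no effect and reference inhibitor wells for full effect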
[17] = qHTS for differential inhibitors of proliferation of Plasmodium falciparum line Dd2 (AID 1882); settings: Potency: Plasmodium falciparum Dd2 proliferation inhibition;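 further: compound exposure of 72 h on infected erythrocytes; plate controls were DMSO vehicle for no effect and 0.29 µM artemisinin for full effect; nearly all actives have a fitted effect of over 65% in size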
Summary of the method: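 SYBR Green I DNA fluorescence read-out, ex 485/em 535 nm. Signals were normalized to 0.29 uM artemisinin and DMSO wells, then corrected using vehicle-only plates flanking each stack. Parasite growth ran 72 h in erythrocytes before lysis.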

[18] = qHTS for differential inhibitors of proliferation of Plasmodium falciparum line HB3 (AID 1886); settings: Potency: Plasmodium falciparum HB3 proliferation inhibition;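 further: parasites grown with compound for 72 h before SYBR Green readout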; further: potency means the concentration at half of the fitted maximal effect;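 on activity change, negative = inhibition: plate controls were vehicle for no effect and reference inhibitor for full effect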
[19] = target: M-phase phosphoprotein 8 (Homo sapiens) (UniProt Q99549); assay: qHTS Validation Assay for Inhibitors for MPP8 Chromodomain Interactions with Methylated Histone Tails (AID 488949); further: nearly all actives have a fitted effect of over 55% in size; further: potency means the concentration at half of the fitted maximal effect;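 on activity change, negative = inhibition: AlphaScreen signal from MPP8 chromodomain bound to biotinylated H3K9me3 peptide; top concentration of the series differs between compounds; on the % scale 0 is the no-effect control and ±100 the full control effect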
Summary of the method: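 AlphaScreen proximity signal from streptavidin donor and Ni-chelate acceptor beads (10 ug/mL each) reported binding of MPP8 to trimethyl-K9 H3(1-18) peptide, both at 50 nM. The complex formed 30 min before a 30 min compound exposure at room temperature, in PBS pH 7.4.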

[20] = target: Voltage-gated inwardly rectifying potassium channel KCNH2 (Homo sapiens) (UniProt Q12809); assay: qHTS Assay for Small Molecule Inhibitors of the Human hERG Channel Activity (AID 588834);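 further: top concentration of the series differs between compounds; on the % scale 0 is the no-effect control and ±100 the full control effect; lower thallium flux fluorescence means stronger hERG block; nearly all actives have a fitted effect of over 50% in size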
Summary of the method: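 Kinetic FDSS fluorescence; U2OS + hERG BacMam (~100 virus particles/cell); FluxOR Tl+ flux; ~10 min cpd; AC50 (Hill).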

Chain of Cytochrome P450 1A2 (Homo sapiens) (P05177 whole entry, looked up): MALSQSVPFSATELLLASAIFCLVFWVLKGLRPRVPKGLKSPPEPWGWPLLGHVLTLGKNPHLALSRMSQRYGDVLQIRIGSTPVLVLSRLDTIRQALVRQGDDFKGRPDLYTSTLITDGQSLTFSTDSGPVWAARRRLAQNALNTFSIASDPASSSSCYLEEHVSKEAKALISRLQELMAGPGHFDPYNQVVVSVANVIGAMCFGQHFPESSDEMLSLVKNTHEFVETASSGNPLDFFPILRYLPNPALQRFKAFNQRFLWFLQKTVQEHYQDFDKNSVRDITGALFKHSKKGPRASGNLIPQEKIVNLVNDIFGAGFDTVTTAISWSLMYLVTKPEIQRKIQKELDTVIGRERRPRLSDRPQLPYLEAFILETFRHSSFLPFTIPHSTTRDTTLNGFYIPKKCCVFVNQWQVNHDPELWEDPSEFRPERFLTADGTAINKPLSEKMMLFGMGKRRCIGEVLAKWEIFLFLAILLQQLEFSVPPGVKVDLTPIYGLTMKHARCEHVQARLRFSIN
Chain of M-phase phosphoprotein 8 (Homo sapiens) (Q99549 whole entry, looked up): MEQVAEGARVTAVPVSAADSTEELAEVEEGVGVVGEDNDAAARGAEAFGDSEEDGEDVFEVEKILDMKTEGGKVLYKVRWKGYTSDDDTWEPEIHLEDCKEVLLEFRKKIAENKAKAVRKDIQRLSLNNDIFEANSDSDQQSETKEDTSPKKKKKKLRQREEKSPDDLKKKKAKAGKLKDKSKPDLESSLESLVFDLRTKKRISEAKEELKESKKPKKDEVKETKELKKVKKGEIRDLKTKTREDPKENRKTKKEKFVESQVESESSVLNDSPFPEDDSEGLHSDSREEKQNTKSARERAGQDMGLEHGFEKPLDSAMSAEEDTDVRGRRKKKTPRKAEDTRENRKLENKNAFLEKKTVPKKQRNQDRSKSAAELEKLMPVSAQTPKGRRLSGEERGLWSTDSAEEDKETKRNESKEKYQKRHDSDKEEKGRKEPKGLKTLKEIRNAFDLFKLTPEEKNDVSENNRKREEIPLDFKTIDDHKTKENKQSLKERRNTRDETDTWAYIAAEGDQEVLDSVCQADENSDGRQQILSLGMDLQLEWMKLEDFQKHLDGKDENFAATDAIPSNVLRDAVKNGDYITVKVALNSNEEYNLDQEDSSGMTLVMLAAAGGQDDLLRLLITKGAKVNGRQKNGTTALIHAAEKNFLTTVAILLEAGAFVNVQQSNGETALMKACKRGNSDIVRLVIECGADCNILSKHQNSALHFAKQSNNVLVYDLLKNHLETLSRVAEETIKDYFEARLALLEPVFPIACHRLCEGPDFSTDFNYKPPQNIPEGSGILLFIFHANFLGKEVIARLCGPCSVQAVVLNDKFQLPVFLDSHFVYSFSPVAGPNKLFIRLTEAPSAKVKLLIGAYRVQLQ
Chain of Glucocorticoid receptor (Homo sapiens) (P04150 whole entry, looked up, the tested form may be a part): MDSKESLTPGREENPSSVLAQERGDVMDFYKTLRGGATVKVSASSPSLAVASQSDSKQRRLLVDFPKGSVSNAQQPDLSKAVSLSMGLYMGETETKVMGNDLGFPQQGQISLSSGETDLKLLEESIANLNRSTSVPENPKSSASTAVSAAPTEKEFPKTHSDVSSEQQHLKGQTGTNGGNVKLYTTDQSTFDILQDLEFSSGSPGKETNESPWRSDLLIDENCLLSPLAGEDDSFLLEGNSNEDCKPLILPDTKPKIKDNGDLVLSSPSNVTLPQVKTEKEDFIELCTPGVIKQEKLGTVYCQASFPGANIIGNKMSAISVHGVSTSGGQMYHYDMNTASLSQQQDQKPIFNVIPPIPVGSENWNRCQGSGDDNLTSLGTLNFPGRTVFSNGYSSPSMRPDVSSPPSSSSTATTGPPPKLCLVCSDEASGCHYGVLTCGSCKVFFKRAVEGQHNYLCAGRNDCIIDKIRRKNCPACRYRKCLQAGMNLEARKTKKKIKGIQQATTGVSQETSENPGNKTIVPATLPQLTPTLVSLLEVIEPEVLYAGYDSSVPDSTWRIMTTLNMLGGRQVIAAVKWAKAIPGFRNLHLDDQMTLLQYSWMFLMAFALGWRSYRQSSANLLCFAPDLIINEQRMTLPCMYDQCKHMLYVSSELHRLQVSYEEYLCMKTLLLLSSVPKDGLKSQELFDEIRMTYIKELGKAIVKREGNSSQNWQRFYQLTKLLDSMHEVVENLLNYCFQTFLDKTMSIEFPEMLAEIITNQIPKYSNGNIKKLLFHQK
Chain of 3',5'-cyclic-AMP phosphodiesterase 4B (Homo sapiens) (Q07343 whole entry, looked up): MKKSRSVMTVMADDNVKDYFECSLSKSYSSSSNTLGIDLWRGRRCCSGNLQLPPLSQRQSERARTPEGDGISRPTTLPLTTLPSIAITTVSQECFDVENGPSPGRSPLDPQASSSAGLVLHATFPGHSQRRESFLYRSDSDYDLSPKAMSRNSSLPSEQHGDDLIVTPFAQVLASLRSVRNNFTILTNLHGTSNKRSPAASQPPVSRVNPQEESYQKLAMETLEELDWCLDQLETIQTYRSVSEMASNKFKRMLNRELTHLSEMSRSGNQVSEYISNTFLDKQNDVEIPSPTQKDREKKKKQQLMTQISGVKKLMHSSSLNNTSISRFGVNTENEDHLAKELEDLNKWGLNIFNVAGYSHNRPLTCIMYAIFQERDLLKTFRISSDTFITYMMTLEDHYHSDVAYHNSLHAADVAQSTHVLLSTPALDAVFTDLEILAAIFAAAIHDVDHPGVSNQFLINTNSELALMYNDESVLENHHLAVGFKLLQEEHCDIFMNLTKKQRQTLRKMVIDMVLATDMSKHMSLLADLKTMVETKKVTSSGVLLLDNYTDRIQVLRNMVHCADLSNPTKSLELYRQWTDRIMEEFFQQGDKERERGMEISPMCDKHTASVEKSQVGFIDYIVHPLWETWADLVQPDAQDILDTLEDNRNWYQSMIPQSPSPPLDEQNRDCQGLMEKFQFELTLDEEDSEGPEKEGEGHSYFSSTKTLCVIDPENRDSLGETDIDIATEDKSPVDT
Chain of Voltage-gated inwardly rectifying potassium channel KCNH2 (Homo sapiens) (Q12809 whole entry, looked up): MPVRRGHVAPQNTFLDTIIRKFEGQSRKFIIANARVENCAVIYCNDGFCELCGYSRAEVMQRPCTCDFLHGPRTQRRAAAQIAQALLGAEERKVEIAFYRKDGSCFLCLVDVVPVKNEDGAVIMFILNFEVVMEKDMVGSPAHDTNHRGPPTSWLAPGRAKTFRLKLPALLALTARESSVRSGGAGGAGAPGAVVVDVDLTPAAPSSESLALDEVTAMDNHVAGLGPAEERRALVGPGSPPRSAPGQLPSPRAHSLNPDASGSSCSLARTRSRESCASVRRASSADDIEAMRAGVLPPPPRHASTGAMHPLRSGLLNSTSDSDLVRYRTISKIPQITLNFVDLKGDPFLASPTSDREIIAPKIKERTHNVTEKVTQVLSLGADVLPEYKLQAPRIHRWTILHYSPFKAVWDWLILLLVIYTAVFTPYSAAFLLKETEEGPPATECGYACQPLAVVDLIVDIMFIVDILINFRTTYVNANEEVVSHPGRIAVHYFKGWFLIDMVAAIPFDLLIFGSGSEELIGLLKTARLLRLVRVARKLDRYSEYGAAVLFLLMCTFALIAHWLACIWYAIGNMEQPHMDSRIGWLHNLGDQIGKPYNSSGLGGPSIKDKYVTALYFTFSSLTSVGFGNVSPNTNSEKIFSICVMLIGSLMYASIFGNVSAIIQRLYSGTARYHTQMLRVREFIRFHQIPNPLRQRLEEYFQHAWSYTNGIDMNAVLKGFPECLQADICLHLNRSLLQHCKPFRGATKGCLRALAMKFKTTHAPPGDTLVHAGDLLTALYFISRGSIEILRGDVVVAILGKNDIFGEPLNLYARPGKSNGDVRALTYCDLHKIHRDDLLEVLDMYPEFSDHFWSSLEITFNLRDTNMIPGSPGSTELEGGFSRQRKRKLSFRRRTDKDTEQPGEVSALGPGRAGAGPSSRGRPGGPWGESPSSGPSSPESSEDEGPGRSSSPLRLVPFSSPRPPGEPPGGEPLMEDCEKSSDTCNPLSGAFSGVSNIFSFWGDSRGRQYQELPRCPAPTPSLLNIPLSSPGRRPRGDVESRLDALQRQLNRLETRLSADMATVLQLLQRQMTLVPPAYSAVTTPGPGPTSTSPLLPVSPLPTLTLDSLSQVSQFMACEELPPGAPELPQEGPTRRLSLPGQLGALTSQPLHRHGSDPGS
Chain of DNA dC->dU-editing enzyme APOBEC-3G (Homo sapiens) (Q9HC16 whole entry, looked up): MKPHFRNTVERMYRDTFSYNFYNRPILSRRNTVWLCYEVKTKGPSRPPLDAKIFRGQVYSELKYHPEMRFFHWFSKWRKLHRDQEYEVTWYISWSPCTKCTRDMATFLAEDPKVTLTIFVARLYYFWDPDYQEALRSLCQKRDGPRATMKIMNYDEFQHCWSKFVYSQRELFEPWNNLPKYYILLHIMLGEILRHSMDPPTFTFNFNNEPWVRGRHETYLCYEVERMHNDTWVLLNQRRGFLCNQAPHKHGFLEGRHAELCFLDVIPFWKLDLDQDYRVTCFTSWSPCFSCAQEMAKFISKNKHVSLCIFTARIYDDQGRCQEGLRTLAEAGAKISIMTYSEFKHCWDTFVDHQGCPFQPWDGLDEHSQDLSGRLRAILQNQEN

NCCc1ccccc1
inactive: Potency [1] | Potency [2] | Potency [3] | Potency [4] | Potency [5]

c1cncc([C@@H]2CCCCN2)c1
inactive: outcome [6] | activity change, negative = inhibition [8] -6.22% | outcome [9] | Potency [10] > 20.6 µM and > 46 µM | Potency [11] > 20.6 µM and > 46 µM | Potency [12] | Potency [13]
5.01 µM (active) and inactive: Potency [7]

CN(C)Cc1c[nH]c2ccccc12
inactive: outcome [6] | Potency [7] | activity change, negative = inhibition [8] 1.81% | outcome [9] | Potency [10] > 20.6 µM and > 46 µM | Potency [11] > 20.6 µM and > 46 µM | Potency [12] | Potency [13] | Potency [1] | Potency [2] | Potency [3] | Potency [4] | Potency [5]

CC(=O)OCC1=C(C(=O)[O-])N2C(=O)[C@@H](NC(=O)CCC[C@@H](N)C(=O)[O-])[C@H]2SC1.[Zn+2]
inactive: outcome [14] | Potency [15] | Potency [16] | Potency [17] | Potency [18] | Potency [20]
active: Potency [19] 44.7 µM

CN1C2CCC1CC(OC(=O)C(CO)c1ccccc1)C2 (stereo not given)
inactive: outcome [14] | Potency [17]

CC(C)COC(=O)OCN1C(=O)CN(CCN2CC(=O)N(COC(=O)OCC(C)C)C(=O)C2)CC1=O
inactive: Potency [19]

Cc1ccccc1O
inactive: Potency [20]

CC(=O)[C@H]1CC[C@H]2[C@@H]3CCC4=CC(=O)CC[C@]4(C)[C@H]3CC[C@]12C
active: Potency [15] 11.2 µM | Potency [16] 12.6 µM | Potency [18] 8.91 µM
